Source: PubChem (Broad Institute)
aSyn UTR act = Activators via SNCA 5'UTR binding, MLPCN; alpha-synuclein 5'UTR reporter, activators screen; activity score, % (tested at 7.5 µM), hits read low; hit rate 7.1% among 300,000; AID 1814; in the data active = activity score below about -60%
Active calls of the source: *. These entries were drawn from the full list.

SMILES	aSyn UTR act
C=CCNC(=O)c1cc(-c2ccc(Br)cc2)on1	-101*
Cc1csc(NC(=O)c2ccco2)n1	-72*
O=Nc1c(-c2c(O)[nH]c3cc(Br)ccc23)[nH]c2ccccc12	77
COc1ccc(N=C2NC(=O)/C(=C/c3ccco3)S2)cc1	-127*
COc1ccccc1NC(=O)COc1ccccc1C(=O)c1cnn(-c2ccccc2)c1	-136*
Cn1nc(CC(=O)Nc2ccc(N3CCN(C(=O)OC(C)(C)C)CC3)cc2)c2ccccc2c1=O	77
O=C(NC1=NCCS1)c1ccc(C(F)(F)F)cc1	-123*
Cc1ccc(C(C)C)c(OCc2ccc(C(=O)N/N=C/c3cccc(O)c3O)cc2)c1	108
Cc1ccc(C(=O)Nc2cccc(-c3ccc(N4CCOCC4)nn3)c2)cc1[N+](=O)[O-]	-76*
Cc1ccccc1-c1nnc(-c2ccc(Br)cc2)o1	-175*
CC1CCOC(c2coc3ccccc3c2=O)O1 (stereo not given)	-113*
Nc1ccc2nc(-c3ccccn3)[nH]c2c1	-161*
CC(C)(C)Nc1nc(-c2ccc3c(c2)CCN3C(=O)C2CC2)cs1	-80*
CCC(=O)Nc1cnc(NC(=O)c2cccc(F)c2)cc1C	-107*
COc1ccc(CCNC(=O)c2cc(COc3c(C)cccc3C)on2)c(OC)c1	-91*
CCN(CC)c1ccc(/C=C/c2ccc3ccc(OC)cc3[n+]2CC)cc1	-87*
Cc1c(C(=O)O)cccc1-c1ccc(/C=N/Nc2ccc(Br)cc2)o1	-145*
CCOC(=O)C1(Cc2cccc(OC)c2)CCN(Cc2cccc(OCC)c2O)CC1	-69*
COc1ccc(-n2c(C)cc(/C=C3\SC(=S)NC3=O)c2C)cc1	-152*
Cc1c(C(=O)Nc2ccccn2)sc2nc3n(c(=O)c12)CCC3	-86*
CCOc1ccc(-c2nc(CCl)cs2)cc1	-70*
Cc1cccn2c(=O)c(C=Nc3ccc(Cl)cc3)c(NCCO)nc12	-91*
COc1ccccc1OCCNC(=O)c1ccc(Br)cc1	-106*
Cc1ccc2c3c(cccc13)-c1ccccc1C2=O	-111*
CN(C)CC(C(=O)c1ccccc1)c1ccccc1 (stereo not given)	-171*
SMILES	aSyn UTR act
CCN1C(=O)/C(=C/N2CCc3ccccc32)SC1=S	-190*
Cc1ccccc1NC(=O)C1Cc2ccccc2CN1C(=O)c1ccco1 (stereo not given)	-132*
CSc1ccccc1-c1nnc(-c2ccc(Cl)c(Cl)c2)o1	-98*
Cc1ccc(C(=O)NCCSC(C)(C)C)cc1[N+](=O)[O-]	-119*
COc1ccc(NC(=O)/C=C/c2cccc(Br)c2)cn1	-190*
CC(C)(CO)NC(=O)c1ccc2nc(Cc3cccc(Cl)c3)oc2c1	-102*
CCn1nc(C)c(CNC(=O)Nc2ccc3c(c2)OCO3)c1C	-70*
COc1ccc(C2=Nc3ccccc3OC2)cc1	-189*
Cc1ccc2cc(CN(CC3CCCO3)C(=S)Nc3ccccc3)c(=O)[nH]c2c1C (stereo not given)	72
CCOc1ccc(NC(=O)NCc2cccn2C)cc1	-87*
O=C(c1ccc2oc(CCCc3ccccc3)nc2c1)N1CCCC(CCCO)C1 (stereo not given)	-65*
CCN(CC)CCNC(=O)c1ccc2c(=O)n(CCc3ccccc3)c(=O)[nH]c2c1	-109*
O=C(CSc1ccc(-c2cccs2)nn1)N1CCCCCC1	-71*
CC(C)c1ccc(/C=C2\CC/C(=C\C=N\N(C)C)C2=O)cc1	-73*
CCN(CC)CCCNC(=O)CCC(=O)Nc1ccc2nc(N3CCC(C)CC3)cc(C)c2c1	-62*
Cc1ccc2nc(-c3ccc(NC(=O)CN4CCN(C(=O)c5ccco5)CC4)cc3)sc2c1	-177*
COc1ccc(Nc2nnc(SCC3CCCO3)s2)cc1 (stereo not given)	-105*
CCCc1cc2c(cc1NC(=O)c1ccc(C(C)(C)C)cc1)OCO2	-74*
COc1ccccc1OCCNC(=O)c1ccc2c(c1)CCC2	-138*
CSc1ccc(-c2cc(=O)c3ccccc3o2)cc1	-328*
CC(C)n1nnc(-c2ccc(OCc3ccccc3F)cc2)n1	-100*
Cc1ccc(-n2c(-c3ccc(Br)cc3)c[n+]3c2CCc2ccc4cccnc4c2-3)cc1	86
CN(C)c1ccc(/C=N\Nc2ccccn2)cc1	-232*
Cc1nnc(SCc2cccc3ccccc23)s1	-90*
O=C(Nc1nc(=O)c2ccccc2s1)c1ccccc1	-157*
SMILES	aSyn UTR act
Cc1ccc(C(=O)Cc2cc3ccccc3oc2=O)c(C)c1	-130*
Cc1cc(C(=O)OC(C(=O)Nc2ccc(C)c(Cl)c2)c2ccccc2)c(C)o1 (stereo not given)	-68*
Cc1ccc(Nc2ccc(S(=O)(=O)N3CCOCC3)cc2[N+](=O)[O-])c(C)c1	-62*
CCCCNC(=S)N/N=C/c1cccc(OCC)c1O	-73*
O=C(Nc1cccc(-c2nc3cc(Cl)ccc3o2)c1)C1CCCO1 (stereo not given)	-72*
CCOc1c(Cl)cc(C(=O)Nc2cccc(C(=O)O)c2)cc1Cl	-80*
CCNC(=S)N/N=C(\C)c1cccc([N+](=O)[O-])c1	-62*
S=c1nc(-c2ccc(Br)cc2)oc2c1CCCC2	-184*
CCn1c(SCC(=O)Nc2ccc(C(C)=O)cc2)nc2nc3c(cc2c1=O)COC(C)(C)C3	-83*
O=C(Nc1ccccc1Cl)c1cc(=O)c2ccccc2o1	-144*
O=C(Nc1ccc2c(c1)OCO2)c1n[nH]c(=O)c2ccccc12	-140*
CC(C)c1ccc(N(C(=O)c2csnn2)C(C(=O)NC(C)(C)C)c2ccncc2)cc1 (stereo not given)	-158*
O=C(Nc1cccc(NC(=O)c2cc([N+](=O)[O-])ccc2Cl)n1)c1cc([N+](=O)[O-])ccc1Cl	48
O=C(/C=C/c1ccccc1)NCCOc1ccccc1	-64*
Cc1ccc(-c2cc(C(=O)Nc3cc(C)ccc3C)[nH]n2)c(O)c1	-86*
CN(C)c1ccc(C2NC(=O)c3ccccc3N2)cc1 (stereo not given)	-131*
Cc1ccc(-n2c(C)cc(C(=O)COc3cccnc3[N+](=O)[O-])c2C)cc1	64
O=[N+]([O-])c1ccc(/C=C/c2ccc3cccc([N+](=O)[O-])c3n2)cc1	-92*
CC(=O)c1c(C)[nH]c(C(=O)OCc2cccc(C)c2)c1C	-90*
CCOC(=O)c1sc(NC(=O)c2cncc(Br)c2)nc1C	-105*
O=C1CNC(=S)N1c1nc(-c2ccccc2)cs1	-141*
O=C(COc1ccc(Cl)cc1Cl)Nc1cccc(-c2ccc(N3CCOCC3)nn2)c1	-72*
CC1=NC(=O)C(N=Nc2cccc(O)c2)N1c1ccccc1 (stereo not given)	-260*
O=C(Nc1ccc(Cl)cc1F)c1ccccc1Br	-207*
CCN(CCn1cccn1)Cc1cn[nH]c1-c1ccc(-c2ccccc2)cc1	-67*
SMILES	aSyn UTR act
CSc1nsc(SCC(=O)Nc2nc3ccccc3s2)n1	-71*
C=C1C(=O)O[C@@H]2C[C@@H](C)[C@@H]3C=CC(=O)[C@@]3(C)[C@@H](OC(C)=O)[C@H]12	95
Nc1ccc(NC(=O)c2cccc(C(=O)Nc3ccc(N)cc3Cl)c2)c(Cl)c1	-85*
CCCNC(=O)c1ccc(-c2nc3ccccc3s2)s1	79
COc1cccc(-c2nnc(-c3ccc(C(F)(F)F)cc3)o2)c1	-145*
C=C(C)CSc1nnc(-c2ccc(OC)cc2)n1N	-103*
Cc1ccc(C(=O)N2CCN(c3ccc(NC(=S)NC(=O)c4cccs4)cc3)CC2)cc1	52
Cc1cc(C(=O)NC2CCCCCCC2)ccc1[N+](=O)[O-]	-141*
O=C(CCc1nc2ccccc2s1)c1ccccc1	-85*
CSc1ccccc1NC(=O)c1ccc(Br)o1	-78*
